A short description of this assay: NCI Yeast Anticancer Drug Screen. Data for the CLN2oe strain (AID 163).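 Note: 0% = growth of vehicle-only control cultures.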 The following applies: S. cerevisiae CLN2oe strain, stronger effect = higher value. The method, then:
Growth inhibition of yeast strains with defined genetic alterations is measured as a screen for potential anti-cancer activity. Selected strains with alterations in DNA damage repair or cell cycle control were exposed to compounds and growth inhibition was measured relative to vehicle treated controls. The strain used in this assay is CLN2oe

This is part of a sample that, as a whole, favours compounds with a hit. Of some 79,000 tested, about 15% had one in any assay. A number with no mark means an inactive call. Calls of active or inactive are those of the source. Cut-off read from the data, not from the text of the source: active = growth inhibition above about 70%; inactive = the rest.

For `CC[C@@]1(OC(=O)CCC(=O)O)C(=O)OCc2c1cc1n(c2=O)Cc2cc3ccccc3nc2-1`, the growth inhibition runs as follows: (at 1.2 µM) 10%; (at 3.7 µM) 21%; (at 11.0 µM) 33%; (at 33.0 µM) 73% (active); (at 100.0 µM) 87% (active).

For `O=NN(CCCl)C(=O)NC1CCCCC1`, the growth inhibition runs as follows: (at 1.2 µM) -3%; (at 3.7 µM) -2%; (at 11.0 µM) -3%; (at 33.0 µM) -5%; (at 100.0 µM) 18%.

In the case of `S=c1nc(Cl)cc2[nH]c(Cl)cn12`, the growth inhibition reads like this: (at 1.2 µM) 1%; (at 3.7 µM) -1%; (at 11.0 µM) 3%; (at 33.0 µM) 3%; (at 100.0 µM) 60%.

Turning to `COc1cc2c(cc1C[N+](C)(C)CSc1ccccc1)-c1ccccc1CC2`, the growth inhibition (at 1.2 µM) was -17%; the growth inhibition (at 3.7 µM) was 6%; the growth inhibition (at 11.0 µM) was 70% (active); the growth inhibition (at 33.0 µM) was 98% (active); the growth inhibition (at 100.0 µM) is 99% (active).

Consider `CN(NC(=O)/C(=C/c1ccc(O)cc1)NC(=O)c1ccccc1)c1ccnc2cc(Cl)ccc12`, for which the growth inhibition runs as follows: (at 1.2 µM) 6%; (at 3.7 µM) 3%; (at 11.0 µM) 13%; (at 33.0 µM) 39%; (at 100.0 µM) 65%.

For the compound `CC[C@@]1(OC(=O)CN(C)C)C(=O)OCc2c1cc1n(c2=O)Cc2cc3c(N)cccc3nc2-1`, the growth inhibition (at 1.2 µM) is -8%; the growth inhibition (at 3.7 µM) is 1%; the growth inhibition (at 11.0 µM) was 8%; the growth inhibition (at 33.0 µM) was 43%; the growth inhibition (at 100.0 µM) is 80% (active).

Consider `Cc1ccc2c(ccc(/C=C/c3ccc(O)c4ncccc34)[n+]2C)c1`, for which the growth inhibition reads like this: (at 1.2 µM) -6%; (at 3.7 µM) 18%; (at 11.0 µM) 78% (active); (at 33.0 µM) 90% (active); (at 100.0 µM) 77% (active).

Regarding `CC1CCC2(C(=O)O)CCC3(C)C(=CCC4C5(C)CC(O)C(O)C(C)(CO)C5C(O)CC43C)C2C1C` (stereo not given), the growth inhibition runs as follows: (at 1.2 µM) -6%; (at 3.7 µM) -4%; (at 11.0 µM) 3%; (at 33.0 µM) 7%; (at 100.0 µM) 78% (active).

The record behind these values is PubChem BioAssay (NCI).
